Source: PubChem (National Center for Advancing Translational Sciences (NCATS))
This is a sample that favours compounds with a hit; in the whole collection about 12% have one here.
SARS PLP yeast = inhibitors of SARS-CoV papain-like protease in yeast. S. cerevisiae expressing SARS-CoV PLpro, growth rescue. hit rate 0.19% among 330,000. Potency, µM (series often up to 32.9 µM), inactives show at the top dose activity, positive = growth rescue, most hits filed as activators; calls by dose curve; note: 0% is about no effect; nearly all actives have a fitted effect of over 55% in size
Pf growth 48h = inhibits P. falciparum growth in the first generation, 48 h | hit rate 5.9% among 310,000 | AID 504832 | Potency, µM (series often up to 28.7 µM), for inactives: top-dose activity change, negative = inhibition, actives largely listed as inhibitors | P. falciparum luciferase growth in erythrocytes, 48 h; note: % is set by controls: 0 for no effect and ±100 for the full control effect
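Here the parasites carry a stable luciferase gene and grow inside erythrocytes in Albumax-based RPMI medium with compound for one erythrocytic cycle. Activity is scored as loss of luminescent signal.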
AMA1-RON2 inh = inhibitors of Plasmodium falciparum AMA1-RON2 interaction. AlphaScreen AMA1-biotinylated RON2 peptide binding. hit rate 0.2% among 360,000. Potency, µM (series often up to 58.2 µM), for the others: top-dose activity change, negative = inhibition, usual class: inhibitors. AID 720542;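 note: 0% = vehicle wells and -100% = peptide control; nearly all actives have a fitted effect of over 45% in size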
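AMA1 (3D7) with his tag at 25 nM final met compounds first, then biotinylated RON2 peptide at 25 nM; detection used donor plus acceptor beads, 10 µg/mL apiece, read by AlphaScreen after 30 min at room temperature.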
NS1 function inh = inhibitors of influenza NS1 protein function. Potency, µM (doses to about 46.1 µM), for inactives: at the highest dose activity, positive = more growth. hit rate 0.4% among 270,000. AID 2326; calls by dose curve; note: actives are rising curves; nearly all actives have a fitted effect of over 50% in size
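In this qHTS, NS1 from influenza A is expressed in budding yeast, where it slows growth. Cells are switched from glucose to 2% galactose medium (pH 6.0, -URA), treated with compound, and growth recovery is read at OD600.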
Pf growth 96h = inhibits malaria parasite growth, 96 h; P. falciparum luciferase reporter growth, 96 h; Potency, µM (titrated, usually from 28.7 µM), inactives show top-dose activity change, negative = inhibition, hits mostly inhibitors; hit rate 6.9% among 320,000; note: % is set by controls: 0 for no effect and ±100 for the full control effect
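96 h incubation, 37 C, 5% CO2, of luciferase-reporter P. falciparum-infected RBCs (2% hematocrit, 0.05% parasitemia final) with test compounds; endpoint luminescence.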
HCV inhibitor = blocks hepatitis C virus | AID 651820 | hit rate 3.4% among 340,000 | Huh7.5.1 HCVcc-Cre infection, luciferase reporter, 44 h | Potency, µM (doses to about 41.8 µM), for the others: at the top dose activity change, negative = inhibition, hits mostly inhibitors; note: % is set by controls: 0 for no effect and ±100 for the full control effect
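Infectious HCV cell culture screen: compound-treated cells (1,000/well, pre-plated 4 h) are infected with HCVcc-Cre at roughly 0.5 moi and grown 44 h. Infection is quantified by luciferase signal after 15 min substrate incubation at room temperature.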
An asterisk follows results filed as active. Unless noted, calls come from the whole dose curve; as a rule, active = well fitted curve in the direction sought with a large enough effect; inconclusive = small, poorly fitted or top-dose-only effect, or another doubt; inactive = no such curve, though single readings can be large; an effect the other way counts as inactive or inconclusive. Potency is the fitted concentration of half-maximal effect.

`O=C(Cn1c(=O)c2cccn2c2cccnc21)N1CCN(c2ccc(Cl)cc2)CC1` gave SARS PLP yeast -0.3%, Pf growth 48h -1.1%, AMA1-RON2 inh -11.6%, NS1 function inh 0.4%, Pf growth 96h 7.9% and HCV inhibitor 12.6µM*.
CCC(C)[C@H](NC(=O)N1CCN(c2cccc(C(F)(F)F)c2)CC1)C(=O)OC (stereo partly specified) was read as SARS PLP yeast -5.6%, AMA1-RON2 inh -3.7%, NS1 function inh 2.9%, Pf growth 96h 5.22µM* and HCV inhibitor -5.3%.
For CC(C)C[C@@H](COc1ccccc1)N1CCN(Cc2ccccc2)CCC1=O the results were SARS PLP yeast -1.6%, Pf growth 48h inconclusive, AMA1-RON2 inh -12.3%, NS1 function inh 17.7%, Pf growth 96h inconclusive and HCV inhibitor -15.2%.
`O=C(NCCN1CCCC1)c1cccc(Cl)c1` gave SARS PLP yeast 0.3%, Pf growth 48h 8.3%, AMA1-RON2 inh 0.4%, NS1 function inh 4.5%, Pf growth 96h 37.8% and HCV inhibitor 13.4%.
`COc1ccc(C(=O)/C=C2\Sc3ccccc3N2C)cc1` gave SARS PLP yeast -0.9%, Pf growth 48h 31.2%, AMA1-RON2 inh -11.3%, NS1 function inh 2.8%, Pf growth 96h 169.1% and HCV inhibitor 10µM*.
`COc1cc(/C=N/n2nnnc2N)ccc1O` gave SARS PLP yeast -5.7%, AMA1-RON2 inh -0.2%, NS1 function inh 4.3%, Pf growth 96h 13.1µM* and HCV inhibitor 12.5%.
For CC(C)[C@@]1(c2ccc(Cl)cc2)ON(c2ccccc2C(F)(F)F)C1=O the results were SARS PLP yeast -11.1%, Pf growth 48h 2.08µM*, Pf growth 96h 2.33µM* and HCV inhibitor -11.9%.
O=C(O)CCC1OC(=O)C(O)=C1c1ccccc1 (stereo unspecified) was read as SARS PLP yeast 2.4%, Pf growth 48h 15.3%, AMA1-RON2 inh 1.4%, NS1 function inh 3.1%, Pf growth 96h inconclusive and HCV inhibitor 11.7%.
`COc1ccc(NCc2nnc(SCc3ccc(Cl)cc3)n2-c2ccccc2)cc1` gave SARS PLP yeast -42.8%, Pf growth 48h 1.7%, AMA1-RON2 inh 20µM*, NS1 function inh inconclusive, Pf growth 96h 55.2% and HCV inhibitor 8.91µM*.
Cc1cc(C(=O)CSc2nc(N)cc(=O)[nH]2)c(C)n1-c1ccc(OC(F)F)cc1 was read as SARS PLP yeast 2.7%, Pf growth 48h -9.5%, AMA1-RON2 inh 8.2%, NS1 function inh 7.2%, Pf growth 96h -16.5% and HCV inhibitor inconclusive.
`CCN(C(=O)c1ccco1)C1C2CC3CC(C2)CC1C3` (stereo unspecified) gave SARS PLP yeast -13.7%, Pf growth 48h -14.2%, AMA1-RON2 inh -0.7%, NS1 function inh -76.4%, Pf growth 96h 0.1% and HCV inhibitor -1.8%.
Cc1nc2ccc(Cc3ccc4nc(C)[nH]c4c3)cc2[nH]1 was read as SARS PLP yeast 9.0%, Pf growth 48h inconclusive, AMA1-RON2 inh 2.9%, NS1 function inh 7.8%, Pf growth 96h 10.4µM* and HCV inhibitor -7.3%.
Cc1ccc(C(=O)N2CC(C)OC(C)C2)c(Cl)c1 (stereo unspecified) was read as SARS PLP yeast 26.3%, AMA1-RON2 inh 2.7%, NS1 function inh 4.4%, Pf growth 96h 3.7µM* and HCV inhibitor 13.6%.
`CCCCn1c(SCC(N)=O)nc2sc3c(c2c1=O)CCC3` gave SARS PLP yeast -3.8%, Pf growth 48h -4.5%, AMA1-RON2 inh -1.7%, NS1 function inh 19.9%, Pf growth 96h inconclusive and HCV inhibitor inconclusive.
For C[C@@H]1CN([C@H](C)CO)C(=O)CCCn2cc(nn2)CO[C@H]1CN(C)S(=O)(=O)c1ccc2ccccc2c1 the results were AMA1-RON2 inh 1.4%.
`Brc1ccc(-[n+]2c(-c3ccccc3)cc(-c3ccccc3)cc2-c2ccccc2)cc1` gave SARS PLP yeast -8.1%, Pf growth 48h 1.85µM*, AMA1-RON2 inh -3.8%, Pf growth 96h 0.828µM* and HCV inhibitor inconclusive.
`CC(C)c1nc(SCC(=O)N2CCCc3ccccc32)c2c(=O)n(C)c(=O)n(C)c2n1` gave SARS PLP yeast 1.8%, Pf growth 48h inconclusive, AMA1-RON2 inh 13.5%, NS1 function inh 4.6%, Pf growth 96h inconclusive and HCV inhibitor 10µM*.
`O=C(O)CCC(=O)N1CCC(n2nnc3cc(C(F)(F)F)ccc32)CC1` gave SARS PLP yeast -4.9%, Pf growth 48h 2.08µM*, AMA1-RON2 inh 19.5%, NS1 function inh -1.0%, Pf growth 96h 0.3% and HCV inhibitor 9.2%.
`CCCS(=O)(=O)NC(=O)C1(C)CCN(C(=O)c2ccc(C(F)(F)F)nc2C)C1` (stereo unspecified) gave AMA1-RON2 inh -11.7%.
For CCOC(=O)N(C)C[C@@H]1OCc2ccccc2-c2c(n(C)c3ccccc23)C(=O)N([C@H](C)CO)C[C@H]1C the results were AMA1-RON2 inh 3.7%.
O=C(Nc1cccc(S(=O)(=O)N2CCOCC2)c1)c1ccc2c(=O)n3c(nc2c1)CCCCC3 was read as SARS PLP yeast 2.0%, Pf growth 48h -28.2%, AMA1-RON2 inh -11.1%, NS1 function inh -1.9%, Pf growth 96h inconclusive and HCV inhibitor 7.08µM*.
COc1c(Cl)cccc1-c1cn2ccc(C)cc2n1 was read as SARS PLP yeast -13.6%, Pf growth 48h 180.4%, AMA1-RON2 inh -10.6%, NS1 function inh -36.3%, Pf growth 96h 293.5% and HCV inhibitor inconclusive.
Screening COc1ccccc1-c1nnc(NC(=O)C(C)C)s1 returned SARS PLP yeast 0.1%, Pf growth 48h 41.0%, AMA1-RON2 inh 8.0%, NS1 function inh -0.6%, Pf growth 96h -13.4% and HCV inhibitor -6.2%.
NC1=NC[C@H](Cc2ccccc2)N1CCc1cccc(F)c1 was read as SARS PLP yeast 8.4%, Pf growth 48h 5.86µM*, AMA1-RON2 inh 5.0%, NS1 function inh -0.6%, Pf growth 96h 3.7µM* and HCV inhibitor 13.3%.
Screening CCc1nccn1S(=O)(=O)c1ccc(Br)cc1Br returned SARS PLP yeast -3.4%, Pf growth 48h 24.0%, AMA1-RON2 inh -1.0%, NS1 function inh -7.4%, Pf growth 96h 0.928µM* and HCV inhibitor 9.5%.
`COCCNc1c2c(nc3ccccc13)CCC2` gave SARS PLP yeast -6.7%, Pf growth 48h inconclusive, AMA1-RON2 inh 1.8%, NS1 function inh 1.8%, Pf growth 96h 9.28µM* and HCV inhibitor inconclusive.
